# Compound activity from PubChem.
# Most compounds without a hit are left out; they make up all but 11% or so of the library.
# HPGD block: blocks human HPGD enzyme activity; P15428; purified HPGD, NADH fluorescence kinetic, PGE2 substrate; Potency, µM, for the others: top-dose activity change, negative = inhibition, actives largely listed as inhibitors; actives 4.3% (n = 150,000); active = well fitted inhibition curve with a large enough effect, not every such curve was filed as active; inconclusive = small, poorly fitted or top-dose-only effect, or another doubt; inactive = no such curve, though single readings can be large or run the other way; also: potency is read from the fitted curve at half-maximal effect
#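 20 nM HPGD preincubated 15 min at room temperature with compound in 50 mM Tris-HCl pH 8, 0.01% Tween 20. Started with 1 mM NAD+ and 30 uM prostaglandin E2; NADH fluorescence (360/450 nm) read 5 times over 30-s intervals, last minus first.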
# ALDH1A1 block: ALDH1A1 (human) enzyme inhibition; Potency, µM (doses to about 75.3 µM), for inactives: top-dose activity, negative = inhibition, hits mostly inhibitors; Purified ALDH1A1, NADH fluorescence, propionaldehyde substrate; P00352; actives 7.3% (n = 220,000); active = well fitted inhibition curve with a large enough effect, not every such curve was filed as active; inconclusive = small, poorly fitted or top-dose-only effect, or another doubt; inactive = no such curve, though single readings can be large or run the other way;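 also: potency is read from the fitted curve at half-maximal effect; plate controls were no enzyme wells and a reference inhibitor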
# Target sequence (P00352 whole entry, looked up): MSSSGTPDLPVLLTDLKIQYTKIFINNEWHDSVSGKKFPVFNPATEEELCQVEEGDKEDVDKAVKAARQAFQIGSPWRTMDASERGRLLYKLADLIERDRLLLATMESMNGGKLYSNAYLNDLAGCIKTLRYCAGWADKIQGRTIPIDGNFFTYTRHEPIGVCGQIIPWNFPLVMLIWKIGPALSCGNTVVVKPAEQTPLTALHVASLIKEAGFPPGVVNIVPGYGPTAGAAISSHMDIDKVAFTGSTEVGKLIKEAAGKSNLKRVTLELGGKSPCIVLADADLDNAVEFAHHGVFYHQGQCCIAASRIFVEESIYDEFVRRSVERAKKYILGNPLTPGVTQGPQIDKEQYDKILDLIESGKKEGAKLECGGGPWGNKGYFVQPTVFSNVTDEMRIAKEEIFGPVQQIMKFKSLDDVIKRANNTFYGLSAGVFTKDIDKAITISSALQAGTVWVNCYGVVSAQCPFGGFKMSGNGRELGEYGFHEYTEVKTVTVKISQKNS
# IMPase cell inh: membrane-permeable compound that blocks inositol monophosphatase. P97697. CHO-M1 cells, IP1 accumulation, HTRF TR-FRET ratio. inhibition (IP1 accumulation), % at 46.1 µM. 120,000 tested, under 10 active; active = well fitted curve in the direction sought with a large enough effect in the signal ratio, not every such curve was filed as active; inconclusive = small, poorly fitted or top-dose-only effect, or a change in a side signal; inactive = no such curve, though single readings can be large or run the other way; the % refers to the signal ratio;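 also: cells stimulated with carbachol in lithium chloride buffer; plate controls were DMSO basal wells for no effect and reference inhibitor wells for full effect; higher means more IMPase inhibition seen as more IP1 and lower FRET ratio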
#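 Carbachol-driven Gq signalling in CHO-M1 cells (2000/well) generates IP1. Compounds that block IMPase raise IP1 and so reduce the FRET signal from Eu-anti-IP1 and d2-IP1 after a 10 min room-temperature lysis.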
# PNC assembly inh: blocks assembly of the perinucleolar compartment; PC3M PTB-GFP, PNC prevalence imaging, 16 h; stronger effect = lower value; activity change (PNC), negative = inhibition, % at 10 µM; actives 3.1% (n = 140,000);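 active = readout at or below -70, meaning at least 70% loss of cells showing the perinucleolar compartment, a nuclear body marking cancer cells; inconclusive = readout between -30 and a set limit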;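 also: plate controls were DMSO wells for no effect and camptothecin positive control wells for full effect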
#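 Read-out is percentage of cells bearing a perinucleolar compartment, from automated 20x imaging of fixed, Hoechst-stained PC3M PTB-GFP cells. Cells were seeded 4 h, then exposed 16 h to compound (23 nl of library stock) in duplicate plates.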
# IMPase Li cell: IMPase inhibition in cells with lithium potentiation; CHO-M1 cells, IP1 TR-FRET (IP-One), carbachol + lithium; Potency, µM (titrated, usually from 59.4 µM), inactives show top-dose activity, negative = IMPase inhibition, hits mostly inhibitors; actives 0.35% (n = 210,000); AID 1457;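 also: IP1 builds up when IMPase is blocked and the TR-FRET signal falls; potency is read from the fitted curve at half-maximal effect; plate controls were basal vehicle for no effect and high inhibitor control for full effect; nearly all actives have a fitted effect of over 50% in size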
#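 CHO cells stably expressing M1 receptor (2000/well, cultured 16–30 h) treated 30 min at 37C with compound plus low lithium. Cytosolic IP1 by TR-FRET (665/620 ratio and 620 channel) after 10 min lysis; AC50 by Hill fit.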
# ALOX12 inhib: inhibitors of human 12-lipoxygenase (ALOX12); P18054; purified 12-hLO, xylenol orange hydroperoxide absorbance; Potency, µM (highest dose often 57.1 µM), inactives show at the highest dose activity change, negative = inhibition, actives largely listed as inhibitors; actives 0.12% (n = 150,000); also: potency is read from the fitted curve at half-maximal effect; nearly all actives have a fitted effect of over 55% in size
#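 Xylenol orange chromogenic assay: hydroperoxide from 12hLO oxidises Fe(II), giving red-shifted Fe(III)-XO absorbance. Conditions: 150 nM enzyme, 40 uM arachidonic acid, 25 mM Hepes pH 7.0, 0.01% Triton X-100, 30 min, room temperature.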
# Numbers without * were called inactive; ? = inconclusive; . = not tested or not shown; [ ] = dose if it differs, or a comment. Unless noted, calls follow the shape of the dose curve; as a rule, active = well fitted curve in the direction sought with a large enough effect; inconclusive = small, poorly fitted or top-dose-only effect, or another doubt; inactive = no such curve, though single readings can be large; an effect the other way counts as inactive or inconclusive. Unless noted, % is scaled to controls: 0 for no effect and ±100 for the full control effect.
SMILES,HPGD block,ALDH1A1 block,IMPase cell inh,PNC assembly inh,IMPase Li cell,ALOX12 inhib
CN(C)c1ccc(-c2nc(N3CCNCC3)c3ccccc3n2)cc1,-18%,-15%,.,.,11%,3%
CC1CN(C(=S)SCCN2Cc3ccccc3C2=O)CC(C)O1 (stereo not drawn),-17%,-2%,10,46,-6%,3%
CCS(=O)(=O)Nc1ccc(NC(C)=O)cc1,25µM*,8%,-7,-22,10%[38.3 µM],3%
CN(C)S(=O)(=O)c1cccc(NC(=O)c2cc(-c3cccs3)nn2-c2ccccc2)c1,?,22µM*,.,11,13%,1%
C=CCN1C(=O)/C(=N/n2cnnc2)c2ccccc21,-6%,0.063µM*,2,-4,17%[38.3 µM],-11%
O=C(C1CCCN1C(=O)c1cccs1)N1CCc2ccccc21 (stereo not drawn),-18%,?,-2,-98*,2%[38.3 µM],-1%
CCS(=O)(=O)Nc1ccc(C2=NN(C(=O)c3ccco3)C(c3cccc(F)c3)C2)cc1 (stereo not drawn),.,?,.,.,0%,.
COc1cc(/C=N/NC(=O)c2cccnc2)ccc1OS(=O)(=O)c1ccc(F)cc1,-12%,4%,-6,-4,19%[38.3 µM],-5%
O=C(O)CCSc1ccc2ccccc2n1,-22%,0%,?,11,14µM*,0%
O=c1[nH]c2c(s1)C(c1ccco1)C1C3CCC(C3)C1S2 (stereo not drawn),-28%,13µM*,6,?,-5%[38.3 µM],-14%
CS(=O)(=O)N1CCC2(CC1)CN(C(=O)Nc1cccc(F)c1)C2,2%,7%,.,.,1%,1%
COc1ccc(S(=O)(=O)Nc2cc(C(=O)NCCC(C)C)ccc2N2CCOCC2)cc1,-1%,14µM*,3,26,-12%[38.3 µM],-8%
Clc1ccc2c(NC3CCC(N4CCCCC4)CC3)ccnc2c1 (stereo not drawn),-10%,-5%[13.5 µM],.,.,5%,5%[11.4 µM]
CC(C)(CSc1ccccn1)NS(=O)(=O)c1ccc(Cl)cc1,-8%,10µM*,.,-14,25%,-6%
CCn1c(COc2ccc(C)cc2)nnc1SCC(=O)Nc1ccc(S(N)(=O)=O)cc1,-7%,22µM*,1,-20,5%[38.3 µM],-6%
CON1C(=O)C(=O)N(OC)C(C)(C)C1(C)C,1%,20µM*,.,?,0%,-1%
CNc1nc(-c2ccc3c(c2)CCN3C(=O)c2ccccc2C)cs1,.,13µM*,.,.,12%,.
CC1(C)C(=O)Nc2ccccc2N1C(=O)COc1ncnc2c(Cl)cc(Cl)cc12,.,28µM*,-3,8,.,-8%
CCN1C(=O)c2ccccc2S(=O)c2ccc(C(=O)NCCCN3CCCC3=O)cc21 (stereo not drawn),-10%,5%,6,31,25%,3%
COc1ccc(CCNC(=O)CN(c2cc(C(F)(F)F)ccc2Cl)S(C)(=O)=O)cc1,.,.,1,.,.,.
CCN(CC)C(=O)CSCc1cnn(-c2ccccc2)c1-n1cccc1,-12%,28µM*,8,?,15%[38.3 µM],14%
O=C1N=c2ccccc2=C1c1sc(=S)n(-c2ccc(O)cc2)c1O,.,-1%,.,.,.,.
C/C(N)=C(/C#N)C(=O)COC(=O)C1CCC(C(C)(C)C)CC1 (stereo not drawn),-2%,?,7,3,14%[38.3 µM],-7%
Cc1cc(Cl)c(S(=O)(=O)N/N=C/c2ccc3c(c2)OCO3)c(Cl)c1,-20%,11µM*,6,60,32%[38.3 µM],?
COc1ccccc1NC(=S)NCc1ccco1,-29%,-11%,-5,-10,25%[38.3 µM],1%
O=C(CC(=O)c1ccccc1O)c1ccc(F)cc1,18µM*,-6%,-4,20,19%[38.3 µM],?
CN1CCN(c2ncnc3ccc(-c4cccc(C#N)c4)cc23)CC1,.,10µM*,.,.,31%,.
COC(=O)CC[C@@H](C)[C@H]1CC[C@H]2[C@H]3CC[C@H]4C[C@@H]5CC[C@@]4(C)C3(O5)[C@@H](Br)[C@@H](Br)[C@@]12C,.,.,.,.,.,4%[11.4 µM]
CCN1CCN(Cc2c(O)ccc3c(=O)c(Oc4ccccc4Cl)c(C(F)(F)F)oc23)CC1,.,.,4,.,.,.
C[N+](C)(C)CC[N+]1(C)Cc2c(Cl)c(Cl)c(Cl)c(Cl)c2C1,-3%,-9%,-1,.,-7%,-7%
